Assay results as given in PubChem BioAssay (NCI).
The panel holds about 79,000 compounds, 15% with a hit somewhere; the sample as a whole holds those more often. Calls of active or inactive are those of the source. Rule as the data show it: active = growth inhibition above about 70%; inactive = the rest.

Tests used:
[1] = NCI Yeast Anticancer Drug Screen. Data for the rad50 strain (AID 155);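 also: 0% = growth of vehicle-only cultures of the same strain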; details: S. cerevisiae rad50 strain growth inhibition; at 50.0 µM; active compounds read high
Summary of the method: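 DNA repair mutant yeast, compound exposure, growth read-out; inhibition is taken relative to vehicle.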

[2] = NCI Yeast Anticancer Drug Screen. Data for the mec2-1 strain (AID 157); details: S. cerevisiae mec2-1 strain, at 50.0 µM, active compounds read high
Summary of the method: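 Using mec2-1 yeast: add compound, measure growth, express inhibition versus vehicle-treated cultures.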

[3] = NCI Yeast Anticancer Drug Screen. Data for the sgs1 mgt1 strain (AID 161);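 also: 0% = growth of cultures given vehicle only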; details: S. cerevisiae sgs1 mgt1 strain, at 50.0 µM, active compounds read high
Summary of the method: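 Yeast cells carrying a defined DNA-repair defect were exposed to test compounds. Growth inhibition was measured relative to vehicle-treated controls.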

[4] = NCI Yeast Anticancer Drug Screen. Data for the cln2 rad14 strain (AID 165);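 also: 0% = growth equal to vehicle treated cultures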; details: S. cerevisiae cln2 rad14 strain, at 50.0 µM, active compounds read high
Summary of the method: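 Yeast strain cln2 rad14, bearing defects in cell cycle control and DNA repair, serves as the test system; values reflect growth inhibition compared with vehicle.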

[5] = NCI Yeast Anticancer Drug Screen. Data for the bub3 strain (AID 167); details: S. cerevisiae bub3 mutant strain, at 50.0 µM, active compounds read high
Summary of the method: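 In this screen, a yeast mutant lacking normal mitotic checkpoint function is challenged with compound. Relative growth versus vehicle gives the inhibition value.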

[6] = NCI Yeast Anticancer Drug Screen. Data for the mlh1 rad18 strain (AID 175); details: S. cerevisiae mlh1 rad18 strain growth inhibition; at 50.0 µM; active compounds read high
Summary of the method: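 Steps: expose repair-defective yeast to compound; measure growth; express inhibition against vehicle-treated controls.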

Measured: growth inhibition

CCOC(=O)C1(C(=O)OCC)CSC1
inactive: [1] -16.6% | [2] -5.45% | [3] -17.1% | [4] 3.85% | [5] -17.8% | [6] -22.3%

CCCC(=O)Nc1cc(C(=O)N2C[C@H]3C[C@@]34C2=CC(=O)c2[nH]cc(C)c24)n(COC)c1
inactive: [1] 43.9% | [2] 59.2% | [3] 68.2% | [4] 41.4% | [5] 5.85% | [6] 69.8%

COc1cc(-c2oc3ccccc3c(=O)c2O)cc(OC)c1OC
inactive: [1] -29.6% | [2] -51.8% | [3] -16.3% | [4] -22.8% | [5] -42% | [6] -14.1%

COc1cc(C)c2c([N+](=O)[O-])cc([N+](=O)[O-])c(OC)c2n1
inactive: [1] 12% | [2] 17.9% | [3] 4% | [4] 3.85% | [5] -10.2% | [6] 7.05%

CC1(C)C(N)C(C)(C)C1N (stereo unspecified)
inactive: [1] -0.05% | [2] -14.5% | [3] -0.3% | [4] 11.8% | [5] 17.1% | [6] 2.3%

Nc1cccn2cnnc12
inactive: [1] 0.1% | [2] 15.9% | [3] -4.6% | [4] 17.4% | [5] 23.1% | [6] 19.4%

CCCCCc1c2nc(c(CCCCC)c3ccc([nH]3)c(CCCCC)c3ccc([nH]3)c(CCCCC)c3nc1C=C3)C=C2
inactive: [1] 0.1% | [2] -11.8% | [3] -10.3% | [4] 23.1% | [5] -10.5% | [6] -15.6%

CCc1cnccc1C
inactive: [1] 10.3% | [2] -14.9% | [3] -19.1% | [4] 6.25% | [5] 6.45% | [6] -9.75%

CC(C)(Oc1ccc(C(=O)c2ccc(Cl)cc2)cc1Cl)C(=O)N1CCN(CCO)CC1
inactive: [1] -18.9% | [2] -8.65% | [3] 15.9% | [4] 12.3% | [5] 11.3% | [6] 12.9%

CC(=O)Oc1ccc(OC(C)=O)c2cc3ccccc3cc12
inactive: [1] -28.1% | [2] -29.1% | [3] -32.9% | [4] -6.6% | [5] -12.8% | [6] -19.8%

Cc1[nH]c2ccccc2c1C1Cc2ccccc2N1C(=O)/C=C/C=C/c1ccccc1 (stereo unspecified)
inactive: [1] 10.4% | [2] 24.7% | [3] -39.4% | [4] 38.5% | [5] 2.2% | [6] 15.2%

CCCCCCC(O)C/C=C\CCCCCCCC(=O)O (stereo unspecified)
inactive: [1] -14% | [2] -3.7% | [3] -30.9% | [4] 62.9% | [5] -9.2% | [6] -15.9%

C[N+]1(C)CCOC(O)(c2ccccc2)C1 (stereo unspecified)
inactive: [1] -29.6% | [2] -34% | [3] -27.4% | [4] -2.85% | [5] -59.1% | [6] -18.6%

CSc1ccc(OC(=O)C(C)NC(=O)C(CO)NC(=O)OCc2ccccc2)cc1 (stereo unspecified)
inactive: [1] 5.85% | [2] 1.55% | [3] -1.05% | [4] -2% | [5] -1.6% | [6] 15.2%

COc1cc(CC(NC(=O)c2ccccc2)C(C)=O)cc(OC)c1OC (stereo unspecified)
inactive: [1] -9.7% | [2] 9.35% | [3] -5.4% | [4] -26.2% | [5] 27.8% | [6] -4.1%

CCSC(=S)S
inactive: [1] -0.35% | [2] -23% | [3] -12.2% | [4] 7.15% | [5] 0.25% | [6] -0.3%

c1coc(C2SCSCS2)c1
inactive: [1] 0.35% | [2] 5.8% | [3] -6.7% | [4] -13.5% | [5] -8.2% | [6] -4.2%

O=C(O)C1(Br)CC1(c1ccccc1)c1ccccc1 (stereo unspecified)
inactive: [1] 28.2% | [2] 5.25% | [3] 3.65% | [4] -14.1% | [5] -0.7% | [6] 26.1%

COc1cc(NC(C)=O)c2nccnc2c1
inactive: [1] -16.4% | [2] -21.6% | [3] 0.1% | [4] -20.6% | [5] -0.95% | [6] -14.2%

OC1CC2CCCCC2CC1c1ccccc1 (stereo unspecified)
inactive: [1] 14.1% | [2] 3.1% | [3] -15.3% | [4] -0.05% | [5] 27.4% | [6] 33.5%

S=C(N1CCN(c2cccc(Cl)c2)CC1)N1CCN(c2cccc(Cl)c2)CC1
inactive: [1] -7.4% | [2] 13.7% | [3] 23% | [4] 9.6% | [5] 2.1% | [6] 12.7%

NC(=S)N/N=C/c1ccco1
inactive: [1] -26.2% | [2] -11.3% | [3] -18.3% | [4] -67.2% | [5] -23.9% | [6] -8.2%

C1C2CC3CC1CC(c1nn4c(C56CC7CC(CC(C7)C5)C6)nnc4s1)(C2)C3
inactive: [1] -20.4% | [2] -12.8% | [3] -9.1% | [4] 11.2% | [5] -12.4% | [6] -17.9%

COc1nc(SC)nc2c1cnn2C1OC(C(O)CO)C(OC)C1O (stereo unspecified)
inactive: [1] 4.85% | [2] -1.7% | [3] 3.35% | [4] 9.95% | [5] -4.6% | [6] 16.3%

COc1cc(C=Nc2cc(Cl)c(N=O)c(Cl)c2)ccc1N(CCCCl)CCCCl
inactive: [1] 33.4% | [2] -13% | [3] 40.8% | [4] -15.8% | [5] 2.2% | [6] 12.3%

O=S(=O)(c1ccccc1)N1CCCCC1
inactive: [1] -23.3% | [2] 5.05% | [3] 3.45% | [4] -33% | [5] 29.5% | [6] 25.6%

C[C@]12CC[C@@H]3c4ccc(OS(C)(=O)=O)cc4CC[C@H]3[C@@H]1CC[C@@H]2OS(C)(=O)=O
inactive: [1] 30.6% | [2] -0.5% | [3] 22.8% | [4] 22.1% | [5] 10.8% | [6] 9.9%

O=C1OCc2c[n+]([O-])ccc21
inactive: [1] -17.4% | [2] -9.2% | [3] -6.85% | [4] -30.2% | [5] 0.65% | [6] 4.35%

C/C(=N\N=C(/C)c1ccc(O)cc1O)c1ccc(O)cc1O
inactive: [1] 13.7% | [2] 12.7% | [3] -3.5% | [4] 6.15% | [5] 6.75% | [6] -3.35%

NC(CCS(N)(=O)=O)C(=O)O (stereo unspecified)
inactive: [1] -9.45% | [2] -5.3% | [3] -1.85% | [4] -2.7% | [5] 5.5% | [6] -10.9%

COc1ccc(NC(=O)Oc2ccc3c(C)cc(=O)oc3c2)c(OC)c1 (tested in a mixture with another compound)
inactive: [1] -3.7% | [2] -6.2% | [3] -22.6% | [4] -19.7% | [5] 1.8% | [6] 12.3%

CC1CCC2c3c([nH]c4ccccc34)C3C(=O)N(C4CCCCC4)C(=O)C3C2C1 (stereo unspecified)
inactive: [1] 5.65% | [2] 0.25% | [3] 1.8% | [4] 3.05% | [5] 4.1% | [6] 2.25%

CCN(CC)CCNc1cc2ccccc2c2sc3ccccc3c(=O)c12
active: [1] 98.5% | [2] 99.2% | [3] 97.6% | [4] 98.8% | [5] 98.2% | [6] 98.3%

CCCCN1C(=O)c2ccccc2C1=O
inactive: [1] 5.55% | [2] -10.7% | [3] 27.2% | [4] 7.9% | [5] 9.45% | [6] 13.4%

Cc1c(COC(=O)NC(C)C)c(COC(=O)NC(C)C)c(-c2ccccc2)n1-c1ccccc1
inactive: [1] -16% | [2] -1.95% | [3] 13.8% | [4] -8.1% | [5] -14.1% | [6] 64.2%

Cc1ccccc1C(N)=O
inactive: [1] 23.7% | [2] 3.6% | [3] 11.2% | [4] -12.6% | [5] 12.8% | [6] 26.5%

COc1ccc2c(c1)C/C(=C\c1cccc3ccccc13)C2=O
inactive: [1] -51.9% | [2] -19.3% | [3] -0.15% | [4] -23.1% | [5] 28.1% | [6] -0.7%

O=C(Nc1cccc([N+](=O)[O-])c1)c1ccccc1Cl
inactive: [1] -0.65% | [2] 16.1% | [3] 1.85% | [4] 0.8% | [5] 12.9% | [6] 8.75%

Nc1nc(N)c(-c2ccc(Cl)c(Cl)c2)c(COc2cccc3ccccc23)n1
active: [1] 98.7% | [2] 99% | [3] 99.2% | [4] 96.5% | [5] 98.1% | [6] 98.7%

CC(=O)c1ccc(C(=O)c2cccnc2)cc1
inactive: [1] -17% | [2] -9.2% | [3] -0.4% | [4] -49.3% | [5] -14.7% | [6] 7.4%

Cc1ccc2oc(=O)c3c(O)c4cccc(OC5OC(C)C6O[C@@H](c7ccccc7)OC6C5OC5OC(C)C(O)C(O)C5O)c4c4oc(=O)c1c2c34 (stereo partly specified)
active: [1] 87.2% | [2] 89.7% | [3] 91.5% | [4] 83.6% | [5] 89.7% | [6] 75.4%
